Measured values taken from PubChem BioAssay (NCATS).
Where “and” joins values, the source holds several entries; their conditions need not be identical. Equal entries are not always repeated. Values without a mark were called inactive. Results filed as inconclusive are left out. Entries that show only a call come without a potency. Calls of active or inactive are those of the source. Unless noted, calls follow the shape of the dose curve; as a rule, active = well fitted curve in the direction sought with a large enough effect; inconclusive = small, poorly fitted or top-dose-only effect, or another doubt; inactive = no such curve, though single readings can be large; an effect the other way counts as inactive or inconclusive.

Legend:
[1] = test system: Es-2; assay: Primary qHTS to identify gynecologic anti-cancer compounds using libraries of approved drugs and bioactive compounds (AID 1345084); conditions: Gynecologic cancer cell panel viability, ATPlite luminescence, 48 h; series mostly up to 57.5 µM; also: nearly all actives have a fitted effect of over 55% in size
How it was run: (§1)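 Five-point cytotoxicity, 48 h drug exposure at 37 C, 5% CO2, on cells seeded 16 h beforehand. ATP content read by ATPlite luminescence.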

[2] = test system: HeLa; assay: as above; conditions: Gynecologic cancer cell panel viability, ATPlite luminescence, 48 h; series mostly up to 57.5 µM
How it was run: as §1

[3] = test system: Hek293T; assay: as above; conditions: Gynecologic cancer cell panel viability, ATPlite luminescence, 48 h, control line for the selectivity index; series mostly up to 57.5 µM
How it was run: as §1

[4] = test system: JEG-3; assay: as above; conditions: Gynecologic cancer cell panel viability, ATPlite luminescence, 48 h; series mostly up to 57.5 µM
How it was run: as §1

[5] = test system: OV90; assay: as above; conditions: Gynecologic cancer cell panel viability, ATPlite luminescence, 48 h; series mostly up to 57.5 µM
How it was run: as §1

[6] = test system: PA-1; assay: as above; conditions: Gynecologic cancer cell panel viability, ATPlite luminescence, 48 h; series mostly up to 57.5 µM
How it was run: as §1

[7] = test system: SKOV3; assay: as above; conditions: Gynecologic cancer cell panel viability, ATPlite luminescence, 48 h; series mostly up to 57.5 µM
How it was run: as §1

[8] = test system: Tov-21-G; assay: as above; conditions: Gynecologic cancer cell panel viability, ATPlite luminescence, 48 h; series mostly up to 57.5 µM
How it was run: as §1

[9] = test system: Tov112D; assay: as above; conditions: Gynecologic cancer cell panel viability, ATPlite luminescence, 48 h; series mostly up to 57.5 µM
How it was run: as §1

[10] = Drug repurposing screens with cells derived from glioblastoma tumor samples (AID 1345199); conditions: GBM patient neurospheres viability, ATP luminescence, 48 h; also: nearly all actives have a fitted effect of over 40% in size; also: potency is read from the fitted curve at half-maximal effect
How it was run: (§2)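 Four patient lines of CD133+ GBM neurospheres were screened at several concentrations; hits were retested in those lines plus three slower-growing GBM lines, using 48-hour treatment and ATP-based viability.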

[11] = test system: astro; assay: as above; conditions: viability, ATP luminescence, 48 h; series mostly up to 45.9 µM
How it was run: as §2

[12] = target: Nuclear receptor subfamily 1 group I member 2 (Rattus norvegicus) (UniProt Q9R1A7); assay: qHTS assay for small molecule activators of the rat pregnane X receptor (rPXR) signaling pathway (AID 651751; call rule not given here); conditions: rPXR reporter cells, luciferase (One-Glo), 24 h
Chain of Nuclear receptor subfamily 1 group I member 2 (Rattus norvegicus) (Q9R1A7 whole entry, looked up): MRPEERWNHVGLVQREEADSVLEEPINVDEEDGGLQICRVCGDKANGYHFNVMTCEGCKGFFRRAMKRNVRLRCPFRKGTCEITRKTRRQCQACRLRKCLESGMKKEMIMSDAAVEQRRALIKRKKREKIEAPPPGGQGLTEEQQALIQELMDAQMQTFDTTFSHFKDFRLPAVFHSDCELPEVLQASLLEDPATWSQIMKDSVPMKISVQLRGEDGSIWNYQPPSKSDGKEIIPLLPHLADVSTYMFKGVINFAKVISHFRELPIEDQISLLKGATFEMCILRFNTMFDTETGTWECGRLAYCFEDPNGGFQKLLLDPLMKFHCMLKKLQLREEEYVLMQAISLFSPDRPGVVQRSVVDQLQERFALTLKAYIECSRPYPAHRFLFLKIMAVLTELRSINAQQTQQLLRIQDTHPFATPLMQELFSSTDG

[13] = qHTS assay for small molecule activators of the human pregnane X receptor (PXR) signaling pathway (AID 720659; call rule not given here)
[14] = at 45.9 µM (top of the series), tumour line B
[15] = at 45.9 µM (top of the series), tumour line D
[16] = at 21.2 µM (top of the series), tumour line B
[17] = at 21.2 µM (top of the series), tumour line D
[18] = at 46 µM (top of the series), tumour line A

C[C@H]1CNCCc2ccc(Cl)cc21
Potency [1]: inactive | Potency [2]: inactive | Potency [3]: inactive | Potency [4]: inactive | Potency [5]: inactive | Potency [6]: inactive | Potency [7]: inactive | Potency [8]: inactive | Potency [9]: inactive | activity, negative = cell killing [10, 14]: -18.8% | activity, negative = cell killing [10, 15]: -14.1% | Potency ([10]; tumour line A): 11.2 µM (active) | Potency [11]: inactive

C[C@]12CC[C@H]3[C@@H](CC=C4C[C@@H](O)CC[C@@]43C)[C@@H]1CC[C@@H]2O
Potency [1]: inactive | Potency [2]: inactive | Potency [3]: inactive | Potency [4]: inactive | Potency [5]: inactive | Potency [6]: inactive | Potency [7]: inactive | Potency [8]: inactive | Potency [9]: inactive | activity, negative = cell killing [10, 14]: -14.5% | Potency ([10]; tumour line A): 11.2 µM (active) | Potency [11]: inactive

C[C@@H]1CN(C2CCC(C#N)(c3ccc(F)cc3)CC2)CC[C@]1(C(=O)O)c1ccccc1 (stereo partly specified)
Potency [1]: inactive | Potency [2]: inactive | Potency [3]: inactive | Potency [4]: inactive | Potency [5]: inactive | Potency [6]: inactive | Potency [7]: inactive | Potency [8]: inactive | Potency [9]: inactive | activity, negative = cell killing [10, 16]: -8.19% | activity, negative = cell killing [10, 17]: -4.39% | Potency [11]: inactive

COP(=O)(OC)C(O)C(Cl)(Cl)Cl (stereo unspecified)
Potency [1]: inactive | Potency [2]: inactive | Potency [3]: inactive | Potency [4]: inactive | Potency [5]: inactive | Potency [6]: inactive | Potency [7]: inactive | Potency [8]: inactive | Potency [9]: inactive | activity, negative = cell killing [10, 14]: -5.86% | activity, negative = cell killing [10, 15]: -9.43% | activity, negative = cell killing [10, 18]: -20.1% | Potency [11]: inactive | max response [12]: 3.3%

OC(c1ccccc1)(c1ccccc1)C1CCNCC1
Potency [1]: inactive | Potency [2]: inactive | Potency [3]: inactive | Potency [4]: inactive | Potency [5]: inactive | Potency [6]: inactive | Potency [7]: inactive | Potency [8]: inactive | Potency [9]: inactive | activity, negative = cell killing [10, 16]: -16.1% | activity, negative = cell killing [10, 17]: -0.163% | Potency [11]: inactive

CN(C)C(=O)Oc1cc(OC(=O)N(C)C)cc(C(O)CNC(C)(C)C)c1 (stereo unspecified)
Potency [1]: inactive | Potency [2]: inactive | Potency [3]: inactive | Potency [4]: inactive | Potency [5]: inactive | Potency [6]: inactive | Potency [7]: inactive | Potency [8]: inactive | Potency [9]: inactive | activity, negative = cell killing [10, 16]: -7.15% | activity, negative = cell killing [10, 17]: -0.819% | activity, negative = cell killing ([10]; at 21.3 µM (top of the series), tumour line A): -13.9% | Potency [11]: inactive

CCS(=O)(=O)C(C)(C)S(=O)(=O)CC
Potency [1]: inactive | Potency [2]: inactive | Potency [3]: inactive | Potency [4]: inactive | Potency [5]: inactive | Potency [6]: inactive | Potency [7]: inactive | Potency [8]: inactive | Potency [9]: inactive | activity, negative = cell killing [10, 14]: -4.87% | activity, negative = cell killing [10, 15]: 5.45% | Potency [11]: inactive

C[N+](C)(C)CCOC(=O)C(O)(c1ccccc1)c1ccccc1
Potency [1]: inactive | Potency [2]: inactive | Potency [3]: inactive | Potency [4]: inactive | Potency [5]: inactive | Potency [6]: inactive | Potency [7]: inactive | Potency [8]: inactive | Potency [9]: inactive | activity, negative = cell killing [10, 14]: -4.79% | activity, negative = cell killing [10, 15]: -23.3% | Potency [11]: inactive

COc1cc(N)c(Cl)cc1C(=O)NC1CN2CCC1CC2 (stereo unspecified)
Potency [1]: inactive | Potency [2]: inactive | Potency [3]: inactive | Potency [4]: inactive | Potency [5]: inactive | Potency [6]: inactive | Potency [7]: inactive | Potency [8]: inactive | Potency [9]: inactive | activity, negative = cell killing [10, 14]: -1.32% | activity, negative = cell killing [10, 15]: 1.82% | Potency [11]: inactive

OC(O)C(Cl)(Cl)Cl
Potency [1]: inactive | Potency [2]: inactive | Potency [3]: inactive | Potency [4]: inactive | Potency [5]: inactive | Potency [6]: inactive | Potency [7]: inactive | Potency [8]: inactive | Potency [9]: inactive | activity, negative = cell killing [10, 14]: -7.9% | activity, negative = cell killing [10, 15]: -0.425% | activity, negative = cell killing [10, 18]: -19% | Potency [11]: inactive

CCOP(=S)(OCC)O/N=C(\C#N)c1ccccc1
Potency [1]: inactive | Potency [2]: inactive | Potency [3]: inactive | Potency [4]: inactive | Potency [5]: inactive | Potency [6]: inactive | Potency [7]: inactive | Potency [8]: inactive | Potency [9]: inactive | activity, negative = cell killing [10, 14]: 9.02% | activity, negative = cell killing [10, 15]: -6.28% | Potency [11]: inactive | max response [12]: -0.568%

C[C@@H]1CC[C@H]2[C@@H](C)C(=O)O[C@@H]3O[C@@]4(C)CC[C@@H]1[C@]32OO4
Potency [1]: inactive | Potency [2]: inactive | Potency [3]: inactive | Potency [4]: inactive | Potency [5]: inactive | Potency [6]: inactive | Potency [7]: inactive | Potency [8]: inactive | Potency [9]: inactive | activity, negative = cell killing [10, 14]: -29.6% | Potency [11]: inactive

CC(C)(C)OC(=O)c1ncn2c1[C@@H]1CCCN1C(=O)c1c(Br)cccc1-2
Potency [1]: inactive | Potency [2]: inactive | Potency [3]: inactive | Potency [4]: inactive | Potency [5]: inactive | Potency [6]: inactive | Potency [7]: inactive | Potency [8]: inactive | Potency [9]: inactive | activity, negative = cell killing [10, 14]: -9.06% | activity, negative = cell killing [10, 15]: -11.3% | Potency [11]: inactive

CCC1(c2cccc(O)c2)CCCCN(C)C1 (stereo unspecified)
Potency [1]: inactive | Potency [2]: inactive | Potency [3]: inactive | Potency [4]: inactive | Potency [5]: inactive | Potency [6]: inactive | Potency [7]: inactive | Potency [8]: inactive | Potency [9]: inactive | activity, negative = cell killing [10, 16]: -5.3% | activity, negative = cell killing [10, 17]: -23.7% | Potency [11]: inactive

CC(Cc1ccc2c(c1)OCO2)NO (stereo unspecified)
Potency [1]: inactive | Potency [2]: inactive | Potency [3]: inactive | Potency [4]: inactive | Potency [5]: inactive | Potency [6]: inactive | Potency [7]: inactive | Potency [8]: inactive | Potency [9]: inactive | activity, negative = cell killing ([10]; at 108 µM (top of the series), tumour line B): -8.99% | activity, negative = cell killing ([10]; at 108 µM (top of the series), tumour line D): -8.83% | Potency [11]: inactive

Oc1c(Br)cc(Br)cc1Br
Potency [1]: inactive | Potency [2]: inactive | Potency [3]: inactive | Potency [4]: inactive | Potency [5]: inactive | Potency [6]: inactive | Potency [7]: inactive | Potency [8]: inactive | Potency [9]: inactive | activity, negative = cell killing [10, 14]: -7.26% | activity, negative = cell killing [10, 15]: 14.2% | activity, negative = cell killing [10, 18]: -28% | Potency [11]: inactive | max response [12]: 8.69% and -3.29%

Cc1ccc(N=CN(C)C=Nc2ccc(C)cc2C)c(C)c1
Potency [1]: inactive | Potency [2]: inactive | Potency [3]: inactive | Potency [4]: inactive | Potency [5]: inactive | Potency [6]: inactive | Potency [7]: inactive | Potency [8]: inactive | Potency [9]: inactive | activity, negative = cell killing [10, 14]: -15.5% | activity, negative = cell killing [10, 15]: -9.79% | Potency [11]: inactive | max response [12]: 4.54% | outcome [13]: inactive

COCC(=O)N(c1c(C)cccc1C)C(C)C(=O)OC (stereo unspecified)
Potency [1]: inactive | Potency [2]: inactive | Potency [3]: inactive | Potency [4]: inactive | Potency [5]: inactive | Potency [6]: inactive | Potency [7]: inactive | Potency [8]: inactive | Potency [9]: inactive | activity, negative = cell killing [10, 14]: -6.18% | activity, negative = cell killing [10, 15]: -6.37% | Potency [11]: inactive | max response [12]: 3.13%
